Compound activity (PubChem BioAssay)
Compounds with a hit are over-represented: about 4.6% of the library has one in this group of screens.
HSF1 activator: increases HSF-1 driven luciferase reporter signal | NIH3T3-HGL HSF-1 luciferase reporter, MG132, 8 h; 100% = twice DMSO control signal | activation, % at 9 µM | hit rate 1.7% among 300,000 | AID 504408;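 active = mean replicate activation of at least 50% with a set share of replicates each reaching 50%; inconclusive = only one of those two conditions met; inactive = mean below 50% and too few replicates reaching it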;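 note: 0% = median of the neutral control wells and 100% = twice that signal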
HSF1 inhib: HSF1 inhibition. activity change, negative = inhibition, % at 7.5 µM (by protocol). hit rate 0.77% among 300,000. NIH3T3-HGL HSE-luciferase, MG132-induced, luminescence 8 h; stronger effect = lower value;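 active = more than half of replicate wells show activity change below -50%, luminescence cut by over half; inconclusive = some wells, but at most half, below -50%; inactive = no replicate well below -50%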;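 note: luciferase reports HSF-1 transcriptional activity via heat shock element; 0% = median of DMSO wells and -100% = zero luminescence signal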
AHR activator: activates the human aryl hydrocarbon receptor; P35869; AHR-responsive luciferase reporter cells, luminescence; hit rate 2.5% among 320,000; activation, % at 5 µM; in the data active = activation above about 47%;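 note: 0% = vehicle wells and 100% = reference agonist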
FXN GAA850 act: increases GAA850 frataxin promoter reporter activity; HEK293 lucGAA850 FXN promoter luciferase reporter, 24 h; percent of 10 µM SAHA response; activation, % at 6 µM; hit rate 0.56% among 360,000;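 active = activation above the average of all compounds screened plus 3 SD, cutoff fixed separately per campaign, cut at about 7.5% in these data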;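 note: 0% = DMSO wells and 100% = 10 µM SAHA wells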
* hit, by the source's call.

What do the screens show for `O=C(Nc1nnc([C@@H]2O[C@H](CO)[C@@H](O)[C@H]2O)s1)Nc1cccc2c1CCCC2`?
FXN GAA850 act: 0

Results for Clc1ccsc1-c1ccnc(-n2cccc2)n1 ?
HSF1 activator: 7; HSF1 inhib: 1; AHR activator: 57*; FXN GAA850 act: 3

Results for N#Cc1ccccc1NC(=O)c1ccccc1OCC(=O)Nc1ccc2c(c1)oc1ccccc12 ?
HSF1 activator: 44; HSF1 inhib: 11; AHR activator: 10; FXN GAA850 act: -1

How did CCOC(=O)N1CCN(C(=O)c2cc3cc(F)ccc3[nH]2)CC1 do in these assays?
HSF1 activator: -10; HSF1 inhib: 6; AHR activator: 58*; FXN GAA850 act: 1

Results for Cc1ccc(-n2ncc3c(NCCCn4ccnc4)ncnc32)c(C)c1 ?
HSF1 activator: -5; HSF1 inhib: -5; AHR activator: 32; FXN GAA850 act: -1

What do the screens show for `CC(NO)/C(=N\O)c1cccs1` (configuration not stated)?
HSF1 activator: -57; HSF1 inhib: -51*; AHR activator: 1; FXN GAA850 act: 1

What do the screens show for `COc1ccc(C(=O)NNC(=S)NC(=O)c2ccc(OC)cc2)cc1`?
HSF1 activator: -11; HSF1 inhib: -3; AHR activator: 3; FXN GAA850 act: 0

What do the screens show for `O=C(CSc1nc2ccccc2[nH]1)c1ccccc1F`?
HSF1 activator: 57*; HSF1 inhib: 18; AHR activator: -1; FXN GAA850 act: 1

How did Oc1ccc(Cl)cc1C1=NNC(c2ccc(Cl)cc2)C1 (configuration not stated) do in these assays?
HSF1 activator: 44; HSF1 inhib: 19; AHR activator: 77*; FXN GAA850 act: 5

How did COc1ccc(OCc2cccc(C(=O)NN)c2)cc1 do in these assays?
HSF1 activator: -74; HSF1 inhib: -66*; AHR activator: 2; FXN GAA850 act: 7

Results for CC(C)c1ccc(NC(=O)Nc2cc3sccc3n2C)cc1 ?
HSF1 activator: -82; HSF1 inhib: -77*; AHR activator: 48*; FXN GAA850 act: 1

What do the screens show for `CCCN1CC(=O)N2C(c3cccc(OC)c3OC)c3[nH]c4ccccc4c3C[C@H]2C1=O` (some centres not stated)?
HSF1 activator: 15; HSF1 inhib: 2; AHR activator: 3; FXN GAA850 act: 0

Results for O=C(COC(=O)c1cc(Cl)ccc1[N+](=O)[O-])NCc1ccc(Cl)cc1Cl ?
HSF1 activator: -7; HSF1 inhib: -9; AHR activator: 1; FXN GAA850 act: 2

What do the screens show for `Cn1cc(/C=C2\SC(=O)NC2=S)c2ccccc21`?
HSF1 activator: -8; HSF1 inhib: -9; AHR activator: 47*; FXN GAA850 act: -2

What do the screens show for `CC(Nc1ccnc2cc(Cl)ccc12)c1ccc(S(N)(=O)=O)cc1` (configuration not stated)?
HSF1 activator: -1; HSF1 inhib: -4; AHR activator: -2; FXN GAA850 act: 0

Results for C/C(NC(=O)c1ccccc1F)=C1\C(=O)C[C@@H]2[C@H]1C2(C)C ?
HSF1 activator: 51*; HSF1 inhib: 27; AHR activator: 7; FXN GAA850 act: 4

What do the screens show for `CCc1cc2cc(C(=O)N3CCN(Cc4ccccc4)CC3)sc2s1`?
AHR activator: 0; FXN GAA850 act: 2

What do the screens show for `COc1cc2ncnc(NCc3ccc(Cl)cc3)c2cc1OC`?
HSF1 activator: 25; HSF1 inhib: 4; AHR activator: 12; FXN GAA850 act: -1

Results for CC(/C=C/c1ccccc1)=N\Nc1nc(-c2ccccc2)cs1 ?
AHR activator: 1; FXN GAA850 act: -2

How did COc1ccccc1NC(=O)c1cc(C)nc2ccccc12 do in these assays?
HSF1 activator: 2; HSF1 inhib: -2; AHR activator: 74*; FXN GAA850 act: 0

What do the screens show for `O=C(O)c1c2c(nc3ccc(S(=O)(=O)N4CCC(C(=O)NCc5ccccc5Cl)CC4)cc13)CCCC2`?
HSF1 activator: -4; HSF1 inhib: 2; AHR activator: 0; FXN GAA850 act: 0

How did COc1ccc(/C=C/C(=O)c2ccc[nH]2)cc1OC do in these assays?
HSF1 activator: 62*; HSF1 inhib: 33; AHR activator: 12; FXN GAA850 act: 2

Results for CCNC(=S)N1CCN(S(=O)(=O)c2cccc(C(F)(F)F)c2)CC1 ?
HSF1 activator: 72*; HSF1 inhib: 30; AHR activator: 2; FXN GAA850 act: 1

Results for COc1ccc(/C=N/Nc2nnc(-c3ncc[nH]3)c3ccccc23)cc1 ?
HSF1 activator: -15; HSF1 inhib: -6; AHR activator: 62*; FXN GAA850 act: 0
